Reference: PubChem BioAssay AID1159580 (chemical genetic matrix, 2015)
Values joined by “and” are separate entries in the source; they are usually repeats but may differ in a detail not shown here. Equal values may be shown once. Hit rate of the full screen: of about 5,500 compounds, about 2,000 (36%) were called active. Inconclusive results (about 18%) are left out. Rule as the data show it: active = normalized growth mostly below about 0.91 (no sharp cut-off); inconclusive = no clear call, values can overlap the other calls; inactive = mostly above about 0.92. Some of the results follow.

Assay: chemical genetic growth profiling, strain panel (AID 1159580);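 also: tested at 20 µM; growth read once vehicle control cultures reached saturation at 30 °C; 1 = growth at the plate median or of vehicle wells; lower values mean less growth of the strain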
Details: S. cerevisiae deletion strains, growth OD

Measured: normalized growth

Clc1ccc(CSC(Cn2ccnc2)c2ccc(Cl)cc2Cl)cc1 (stereo not given)
active: locus YAL021C, strain ccr4, stronger effect = lower value 0.067 | locus YAL026C, strain drs2, stronger effect = lower value 0.0648 | locus YAL030W, strain snc1, stronger effect = lower value 0.0596 | locus YBL061C, strain skt5, stronger effect = lower value 0.062 | locus YBR009C, strain hhf1, stronger effect = lower value 0.0601 | locus YBR021W, strain FUR4, stronger effect = lower value 0.0857 | locus YBR023C, strain chs3, stronger effect = lower value 0.0649 | locus YBR171W, strain sec66, stronger effect = lower value 0.076 | locus YBR229C, strain ROT2, stronger effect = lower value 0.0457 | locus YBR231C, strain swc5, stronger effect = lower value 0.064 | locus YBR279W, strain paf1, stronger effect = lower value 0.064 | locus YCL011C, strain gbp2, stronger effect = lower value 0.0611 | locus YCL016C, strain dcc1, stronger effect = lower value 0.0681 | locus YCL029C, strain bik1, stronger effect = lower value 0.0583 | locus YCL069W, strain vba3, stronger effect = lower value 0.0628 | locus YCR088W, strain abp1, stronger effect = lower value 0.0629 | locus YDL005C, strain med2, stronger effect = lower value 0.0743 | locus YDL035C, strain GPR1, stronger effect = lower value 0.0497 | locus YDL040C, strain nat1, stronger effect = lower value 0.059 | locus YDL074C, strain BRE1, stronger effect = lower value 0.0766 | locus YDL101C, strain DUN1, stronger effect = lower value 0.0543 | locus YDL134C, strain PPH21, stronger effect = lower value 0.048 | locus YDL185W, strain tfp1, stronger effect = lower value 0.0566 | locus YDL192W, strain arf1, stronger effect = lower value 0.0601 | locus YDR001C, strain nth1, stronger effect = lower value 0.0613 | locus YDR069C, strain doa4, stronger effect = lower value 0.0624 | locus YDR101C, strain arx1, stronger effect = lower value 0.0606 | locus YDR137W, strain rgp1, stronger effect = lower value 0.102 | locus YDR150W, strain NUM1, stronger effect = lower value 0.0543 | locus YDR159W, strain sac3, stronger effect = lower value 0.0874 | locus YDR162C, strain NBP2, stronger effect = lower value 0.0476 | locus YDR195W, strain ref2 0.129 | locus YDR297W, strain sur2, stronger effect = lower value 0.0568 | locus YDR318W, strain mcm21, stronger effect = lower value 0.0592 | locus YDR334W, strain swr1, stronger effect = lower value 0.0638 | locus YDR335W, strain msn5, stronger effect = lower value 0.0624 | locus YDR388W, stronger effect = lower value 0.0553 | locus YDR392W, strain spt3, stronger effect = lower value 0.0838 | locus YDR502C, strain sam2, stronger effect = lower value 0.0567 | locus YEL003W, strain gim4, stronger effect = lower value 0.054 | locus YEL037C, strain rad23, stronger effect = lower value 0.0579 | locus YEL061C, strain CIN8 (second series), stronger effect = lower value 0.0613 | locus YEL061C, strain CIN8, stronger effect = lower value 0.0475 | locus YER015W, strain faa2, stronger effect = lower value 0.0623 | locus YER016W, strain bim1, stronger effect = lower value 0.061 | locus YER110C, stronger effect = lower value 0.0729 | locus YER111C, strain swi4, stronger effect = lower value 0.0739 | locus YER155C, strain BEM2 (second series), stronger effect = lower value 0.0999 | locus YER155C, strain BEM2, stronger effect = lower value 0.0594 | locus YER167W, strain BCK2, stronger effect = lower value 0.0492 | locus YFR010W, strain ubp6, stronger effect = lower value 0.0712 | locus YGL078C, strain dbp3, stronger effect = lower value 0.0667 | locus YGL086W, strain mad1, stronger effect = lower value 0.0535 | locus YGL167C, strain pmr1, stronger effect = lower value 0.0756 | locus YGL173C, strain kem1, stronger effect = lower value 0.0697 | locus YGL227W, strain vid30, stronger effect = lower value 0.065 | locus YGL240W, strain doc1, stronger effect = lower value 0.0922 | locus YGL248W, strain PDE1, stronger effect = lower value 0.0451 | locus YGL253W, strain hxk2, stronger effect = lower value 0.0562 | locus YGR078C, strain PAC10, stronger effect = lower value 0.0475 | locus YGR135W, strain pre9, stronger effect = lower value 0.0572 | locus YGR229C, strain SMI1, stronger effect = lower value 0.0582 | locus YGR252W, strain gcn5, stronger effect = lower value 0.112 | locus YHR013C, strain ard1, stronger effect = lower value 0.101 | locus YHR027C, strain rpn1, stronger effect = lower value 0.0633 | locus YHR030C, strain SLT2, stronger effect = lower value 0.0493 and 0.0968 | locus YHR079C, strain IRE1 (second series), stronger effect = lower value 0.0556 | locus YHR079C, strain IRE1, stronger effect = lower value 0.104 | locus YHR094C, strain hxt1, stronger effect = lower value 0.0572 | locus YHR129C, strain ARP1, stronger effect = lower value 0.0541 | locus YHR142W, strain chs7, stronger effect = lower value 0.0779 | locus YHR200W, strain rpn10, stronger effect = lower value 0.0594 | locus YIL066C, strain RNR3, stronger effect = lower value 0.047 | locus YIL073C, strain SPO22, stronger effect = lower value 0.109 | locus YIL125W, strain kgd1, stronger effect = lower value 0.0629 | locus YIR030C, strain dcg1, stronger effect = lower value 0.0572 | locus YJL092W, strain hpr5, stronger effect = lower value 0.0607 | locus YJL095W, strain BCK1 (second series), stronger effect = lower value 0.0571 | locus YJL095W, strain BCK1, stronger effect = lower value 0.0582 and 0.0962 | locus YJL115W, strain asf1, stronger effect = lower value 0.0715 | locus YJL129C, strain trk1, stronger effect = lower value 0.0907 | locus YJL134W, strain LCB3, stronger effect = lower value 0.0474 | locus YJL154C, strain vps35, stronger effect = lower value 0.0605 | locus YJL164C, strain tpk1, stronger effect = lower value 0.0651 | locus YJL166W, strain qcr8, stronger effect = lower value 0.0602 | locus YJL168C, strain set2, stronger effect = lower value 0.0557 | locus YJL187C, strain SWE1 (second series), stronger effect = lower value 0.0452 | locus YJL187C, strain SWE1, stronger effect = lower value 0.0595 | locus YJR043C, strain POL32, stronger effect = lower value 0.0608 | locus YJR066W, strain TOR1, stronger effect = lower value 0.00124
